Measurements published in the OligoGym collection.

Target: FANCG
Assay: pooled miR-30 sensor sort-seq; sequence = guide strand
Details: shRNA
Further: reference of the scale not given here.

Row | Sequence | sensor-assay potency score (higher = more potent)
1 | TTTTCTGGCATCTTCCCACAGC | -0.807
2 | TTGGGTAGCAGAGATGATGTGC | 0.442
3 | TAGGCTCCGCTGGATATCCTGG | -1.03
4 | TAGCAGCTCCAGACTCTCCAGC | -0.96
5 | TACACCTGGACCAACACAGGCC | 0.254
6 | ATAGCTTTCTAGGTACAGGGGG | 0.363
7 | TAGCTTTCTAGGTACAGGGGGA | -0.426
8 | TTGCAGACTATGGAGGAGCCCT | -1.08
9 | TCTCTGTGGATTTCCCATCTTA | -0.461
10 | TTGGCCTGTCGAACGAGCCGGT | -0.452
11 | TAGTAATTCTACCTCAATGAGA | -0.931
12 | ATAGAGTCAAGGCATCTTGGGC | -0.699
13 | TACAACAGTGCTCTCTGTGGAT | -0.172
14 | TAAGTGTCTCGATTACCTGGGC | -0.142
15 | TAAATTCACTAATTGCCACTTT | 0.314
16 | TATAGGAATGGTCACATTCCTA | -1.18
17 | TTCTACCTCAATGAGAAACTGC | -0.153
18 | TGCTGTGTACACCTGGACCAAC | -1.61
19 | TGTGTCTCCAGCACTCTCTCTA | 0.116

Target: FANCL
Assay: as above
Details: shRNA

Row | Sequence | sensor-assay potency score (higher = more potent)
20 | TTACCTAATGCAATTCTGCGTG | -0.355
21 | TAAAACTCTGTCTACTAGTTAG | -1.39
22 | TTAGTGATTCTATTGCTGCCAA | 0.323
23 | TAGATCAGGAGAGTGCTGCATT | -0.0519
24 | TAAGGTGGAAGTCTCTTCCCTG | 0.0592
25 | TAATAATCTTGCATTCTTCAGT | -0.383
26 | TTATGGAAACATTATTACCTAA | -1.18
27 | TAATCTTGCATTCTTCAGTTGT | 0.333
28 | TTCTCTGTTGTACTATTCGATG | -1.72
29 | TTCTGCAGGATACTTTGCCTTC | -0.558
30 | TTAGTGAAGAGACAAACGCAGA | -1.17
31 | TACAATATGGACATTCACCAAA | -0.784

Target: FASN
Assay: as above
Details: shRNA

Row | Sequence | sensor-assay potency score (higher = more potent)
32 | TACTTTCCCGTCGCATACCTGG | -1.06
33 | TTGAGCTGAAGCCTGCAGGCAG | -0.315
34 | TTCAGGAAGATAGCCATGCCGA | -1.28
35 | TAGCCCACGAGTGTCTCGGGGT | -0.532
36 | TCCACGAACTCAAACACCGGGG | -1.02
37 | TTGGAGAGCAGCACACACCGGA | -0.273
38 | TCGAAGAAGAAGGAGAGCCGGT | 0.123
39 | TTCATAGGTGACTTCCAGCAGC | -0.213
40 | TTGACAGCAGCCAAGTCGCGGA | -0.675
